TDP1 cell CPT: growth inhibition of DT40 Tdp1-/-;hTDP1 cells with camptothecin (screen for TDP1 inhibitors) | 12% of 420,000 active | Potency, µM (top dose mostly 46.2 µM), inactives show top-dose activity change, negative = growth inhibition, usual class: inhibitors | chicken DT40 Tdp1-/-;hTDP1 cells + 20 nM CPT, ATP luminescence, 48 h; further: nearly all actives have a fitted effect of over 55% in size
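Cell growth measured by CellTiter-Glo luminescence after a minimum 48 h, 37 C compound exposure with 20 nM CPT in Tdp1-knockout DT40 cells stably expressing hTDP1, seeded 400/well; qHTS titration format.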
KB-V1 cytotox: KB-V1 MDR subline cytotoxicity | KB-V1 MDR cells viability, CellTiter-Glo, 72 h | Potency, µM (series often up to 46.1 µM), actives largely listed as cytotoxic | 3.4% of 400,000 active | AID 1347076; further: nearly all actives have a fitted effect of over 60% in size
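Readout: CellTiter-Glo luminescence, 10 min after addition. Cells: KB-V1 MDR subline, 72 h at 37 degrees C with compound. Analysis: corrected, normalized data fitted to concentration-effect curves.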
TDP1 cell noCPT: qHTS for Inhibitors of human tyrosyl-DNA phosphodiesterase 1 (TDP1): qHTS in cells in absence of CPT | DT40 Tdp1-/- hTDP1 cells, no CPT, ATP luminescence, 48 h | Potency, µM (series often up to 46.2 µM), without a hit: at the top dose activity change, negative = growth inhibition, hits mostly inhibitors | 15% of 420,000 active | AID 686978, 2013; further: nearly all actives have a fitted effect of over 55% in size
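Chicken DT40 Tdp1-/- cells complemented with human TDP1, screened without camptothecin (DMSO vehicle only), 400 cells/well. Compounds pin-transferred, cells incubated at 37 °C for at least 48 hr. Growth read as ATP-dependent luminescence (CellTiter-Glo, 30 min at RT).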
HT1080 IDH1KD tx: toxicity to HT-1080 IDH1 knockdown cells (counter line); HT-1080 IDH1 knockdown viability, ATP luminescence, 48 h; Potency, µM (doses to about 46.1 µM), for the others: at the top dose activity, negative = toxicity, hits mostly cytotoxic; 2% of 360,000 active;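 further: 0% = DMSO wells and -100% = cell-free medium wells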
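HT-1080-IDH1KD cells (IDH1 knocked down), 750/well in RPMI with 5% FBS, treated with compound 48 h at 37 degrees C. Viability by CellTiter-Glo luminescence, normalised to DMSO and no-cell wells; concentration-response curves classed.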
KB-3-1 cytotox: KB-3-1 parental cell cytotoxicity; KB-3-1 viability, CellTiter-Glo ATP luminescence, 72 h; 1.4% of 400,000 active; Potency, µM (highest dose often 46.1 µM), most hits filed as cytotoxic; AID 1347075; further: nearly all actives have a fitted effect of over 60% in size
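KB-3-1 parental drug-naive adenocarcinoma cells in DMEM/10% FBS, incubated 72 h at 37 C with pin-transferred compounds across a concentration series. Viability by CellTiter-Glo luminescence; concentration-response curves fitted after normalization.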
HT1080-NT tox: kills 2HG-producing HT-1080-NT fibrosarcoma cells; HT-1080-NT fibrosarcoma viability, CellTiter-Glo ATP luminescence, 48 h; Potency, µM (highest dose often 46.1 µM), for inactives: top-dose activity, negative = less viability, actives largely listed as cytotoxic; 1.6% of 360,000 active; AID 686970;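 further: NT is the 2HG producing partner of a matched IDH1 knockdown line; 0% = DMSO-treated cells and -100% = media-only wells without cells; nearly all actives have a fitted effect of over 55% in size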
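HT-1080-NT fibrosarcoma cells (2HG-overproducing), 750 cells/well in RPMI with 5% FBS, dosed after 2 h and incubated 48 h at 37C. CellTiter-Glo luminescence normalized to DMSO and no-cell wells; concentration-response curves fitted and classed.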
* = called active by the depositor; ! = not active in a repeat; [ ] = dose if it differs, or a comment. In the library only some 19% were active in any assay of this set; here they are far more common. The call rests on the fitted dose curve; in most records, active means well fitted curve in the direction sought with a large enough effect; inconclusive means small, poorly fitted or top-dose-only effect, or another doubt; inactive means no such curve, though single readings can be large; an effect the other way counts as inactive or inconclusive. Unless noted, on the % scale 0 is the no-effect control and ±100 the full control effect; potency means the concentration at half of the fitted maximal effect.

`Cc1ccc2nc3n(c(=O)c2c1)-c1cc2ccccc2cc1C(=O)NC3Cc1ccc(O)cc1` (stereo not given) gave TDP1 cell CPT -8%, KB-V1 cytotox inactive, TDP1 cell noCPT -14%, HT1080 IDH1KD tx 13µM*, KB-3-1 cytotox inconclusive and HT1080-NT tox 9.2µM*.
`Cc1cc(N2CCCC2=O)ccc1S(=O)(=O)Nc1c(C)nn(C)c1C` gave TDP1 cell CPT inconclusive, KB-V1 cytotox inconclusive, TDP1 cell noCPT 9.2µM*, HT1080 IDH1KD tx 0%, KB-3-1 cytotox inactive and HT1080-NT tox 0%.
`O=C(c1cc2c(c(-c3cccc(-c4ccc(F)cc4)c3)n1)[C@H](CCO)N(C(=O)c1ccc3c(c1)OCO3)C2)N1CCOCC1` gave TDP1 cell CPT inconclusive, KB-V1 cytotox inconclusive, TDP1 cell noCPT inconclusive, HT1080 IDH1KD tx inconclusive, KB-3-1 cytotox inactive and HT1080-NT tox 21µM*.
For N#C/C(=C/c1ccc(N2CCOCC2)o1)c1nc2ccccc2[nH]1 the results were TDP1 cell CPT inconclusive, KB-V1 cytotox inconclusive, TDP1 cell noCPT inconclusive, HT1080 IDH1KD tx inconclusive, KB-3-1 cytotox inactive and HT1080-NT tox -25%.
Screening COCCNC(=S)N1CCC(NC(=O)Nc2ccc(C)cc2)CC1 returned TDP1 cell CPT 0%, KB-V1 cytotox inactive, TDP1 cell noCPT -24%, HT1080 IDH1KD tx 0%, KB-3-1 cytotox inactive and HT1080-NT tox -1%.
Cc1sc(NC(=O)c2ccco2)c(CN2CCN(Cc3ccccc3)CC2)c1C was read as TDP1 cell CPT 12µM*, KB-V1 cytotox inconclusive, TDP1 cell noCPT 12µM*, HT1080 IDH1KD tx inconclusive, KB-3-1 cytotox inconclusive and HT1080-NT tox -24%.
`CC(C)Oc1ccc2c(=O)c(-c3ccccc3)coc2c1` gave TDP1 cell CPT inconclusive, KB-V1 cytotox inconclusive, TDP1 cell noCPT 18µM*!, HT1080 IDH1KD tx 9%, KB-3-1 cytotox inactive and HT1080-NT tox inconclusive.
Cc1ccc(C(=O)Nc2nc(C(N)C(C)C)cs2)cc1 (stereo not given) was read as TDP1 cell CPT inconclusive, KB-V1 cytotox inactive, TDP1 cell noCPT 16µM*, HT1080 IDH1KD tx 3%, KB-3-1 cytotox inactive and HT1080-NT tox -22%.
Cc1ccc(C)c(S(=O)(=O)NCc2ccc(C(=O)N3CCC(Cc4ccccc4)CC3)cc2)c1 was read as TDP1 cell CPT inconclusive, KB-V1 cytotox inactive, TDP1 cell noCPT inconclusive, HT1080 IDH1KD tx inconclusive, KB-3-1 cytotox inactive and HT1080-NT tox inconclusive.
Screening COc1ccc(-n2c(-c3ccc(C)cc3)cc3c2CC(C)(C)CC3=O)cc1Cl returned TDP1 cell CPT -16%, KB-V1 cytotox inactive, TDP1 cell noCPT 5% and KB-3-1 cytotox inactive.
Screening Cc1cc(C)c2nc(N(CCCN(C)C)C(=O)C3=COCCO3)sc2c1 returned TDP1 cell CPT 16µM*, KB-V1 cytotox inactive, TDP1 cell noCPT 21µM*, HT1080 IDH1KD tx -19%, KB-3-1 cytotox inactive and HT1080-NT tox -21%.
For CCCc1c(C)c2cc(C)ccc2[nH]c1=O the results were TDP1 cell CPT -10%, KB-V1 cytotox 4.1µM*, TDP1 cell noCPT -13%, HT1080 IDH1KD tx 0%, KB-3-1 cytotox inconclusive and HT1080-NT tox 3%.
`CCOC(=O)c1sc(-c2ccc(Br)cc2)cc1N` gave TDP1 cell CPT -27%, KB-V1 cytotox inactive, TDP1 cell noCPT inconclusive, HT1080 IDH1KD tx inconclusive, KB-3-1 cytotox inactive and HT1080-NT tox 4%.
Screening Cc1ccc(C)c(CN2C(=O)C(=O)c3ccccc32)c1 returned TDP1 cell CPT 1.2µM*, KB-V1 cytotox inconclusive, TDP1 cell noCPT 0.92µM* and KB-3-1 cytotox inactive.
Screening CCN(CC)C(=O)COc1ccc(/C=C(\C#N)S(=O)(=O)c2ccccc2)cc1OC returned TDP1 cell CPT 1%, KB-V1 cytotox inconclusive, TDP1 cell noCPT 8%, HT1080 IDH1KD tx 13%, KB-3-1 cytotox inactive and HT1080-NT tox -10%.
Screening O=C(Nc1ccccc1F)c1cc(S(=O)(=O)N2CCOCC2)cs1 returned TDP1 cell CPT 11%, KB-V1 cytotox inactive, TDP1 cell noCPT 2%, HT1080 IDH1KD tx 8%, KB-3-1 cytotox inactive and HT1080-NT tox 4%.
CCN(Cc1nc2ccccc2c(=O)[nH]1)Cc1nc2cc(OC)c(OC)cc2c(=O)[nH]1 was read as TDP1 cell CPT -7%, KB-V1 cytotox inactive, TDP1 cell noCPT inconclusive, HT1080 IDH1KD tx 2%, KB-3-1 cytotox inactive and HT1080-NT tox -2%.
O=C(c1cccc(F)c1)N1CCC2(CC1)CCN(C(c1ccccc1)c1ccccc1)CC2 was read as TDP1 cell CPT 15µM* and TDP1 cell noCPT 23µM*.
Screening O=C(CN1CCC(n2nnc3cc(F)ccc32)CC1)N1CCCc2ccccc21 returned TDP1 cell CPT inconclusive, KB-V1 cytotox inactive, TDP1 cell noCPT inconclusive, HT1080 IDH1KD tx inconclusive, KB-3-1 cytotox inactive and HT1080-NT tox -29%.
For Cc1ccc2cc(C#N)c(SCc3nnc(-c4ccccc4[N+](=O)[O-])o3)nc2c1 the results were TDP1 cell CPT inconclusive, KB-V1 cytotox 13µM*, TDP1 cell noCPT 21µM*, HT1080 IDH1KD tx 20%, KB-3-1 cytotox 9.2µM* and HT1080-NT tox 19%.
Screening COc1ccc(/C=C(\C#N)c2nc3ccccc3c(=O)[nH]2)cc1OC returned TDP1 cell CPT inconclusive, KB-V1 cytotox inactive, TDP1 cell noCPT 18µM* and KB-3-1 cytotox inactive.
`NCCCCNS(=O)(=O)c1ccc2c(Cl)cccc2c1` gave TDP1 cell CPT 12µM* and TDP1 cell noCPT 12µM*.
For Cc1ccc(S(=O)(=O)N2CCOCC2)cc1NC(=O)COc1cccc(Oc2ccccc2)c1 the results were TDP1 cell CPT inconclusive, KB-V1 cytotox inconclusive, TDP1 cell noCPT inconclusive, HT1080 IDH1KD tx -13%, KB-3-1 cytotox inconclusive and HT1080-NT tox -3%.

Screens (PubChem)
